Screens deposited in PubChem BioAssay by Buhrlage Lab, Dana-Farber Cancer Institute and Novartis Institutes for BioMedical Research (Cambridge, Mass).
An excerpt weighted towards active compounds, which were near 12% of everything screened.
USP17 inh: inhibitors of human USP17 deubiquitinase | 47,000 compounds, 6.5% hits | inhibition, % at 50 µM | Ubiquitin carboxyl-terminal hydrolase 17-like protein 5 (Homo sapiens), A8MUK1 | purified USP17, Ub-rhodamine cleavage fluorescence, 3 h | AID 1645855, 2021
Target sequence (A8MUK1 whole entry, looked up): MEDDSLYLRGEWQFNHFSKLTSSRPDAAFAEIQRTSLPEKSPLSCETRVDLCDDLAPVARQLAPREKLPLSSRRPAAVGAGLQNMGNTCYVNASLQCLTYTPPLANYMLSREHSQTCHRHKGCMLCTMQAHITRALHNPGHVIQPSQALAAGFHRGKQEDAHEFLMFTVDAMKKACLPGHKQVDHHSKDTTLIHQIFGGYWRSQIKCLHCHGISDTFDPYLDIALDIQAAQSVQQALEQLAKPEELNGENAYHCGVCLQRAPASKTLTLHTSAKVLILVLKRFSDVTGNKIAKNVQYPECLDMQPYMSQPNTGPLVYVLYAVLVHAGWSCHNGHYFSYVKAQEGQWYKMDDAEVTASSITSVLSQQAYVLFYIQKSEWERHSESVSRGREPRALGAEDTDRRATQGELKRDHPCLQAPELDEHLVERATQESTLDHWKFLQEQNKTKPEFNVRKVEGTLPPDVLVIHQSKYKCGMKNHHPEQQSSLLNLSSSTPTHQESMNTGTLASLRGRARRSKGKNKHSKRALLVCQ
USP30 inh: inhibitors of human USP30 deubiquitinase; Ubiquitin carboxyl-terminal hydrolase 30 (Homo sapiens), Q70CQ3; purified USP30, Ub-rhodamine cleavage fluorescence; inhibition, % at 25 µM; 47,000 compounds, 5.3% hits; AID 1645860, 2021
USP8 block: inhibitors of human USP8 deubiquitinase; Ubiquitin carboxyl-terminal hydrolase 8 (Homo sapiens), P40818; purified USP8, Ub-rhodamine cleavage fluorescence, 30 min; inhibition, % at 20 µM; 47,000 compounds, 4.2% hits; AID 1645853, 2021
Numbers stand for hits; - = inactive; . = not tested or not shown. Cut-off read from the data, not from the text of the source: active = inhibition above about 30%; inactive = the rest.

SMILES	USP17 inh	USP30 inh	USP8 block
Cc1ccc(CNC(=O)Cc2nc(-c3ccccn3)n[nH]2)cc1	-	-	-
NC(=O)c1ccc(Oc2ccc(Cl)cc2)nc1	32	-	-
Cc1noc(C)c1CSc1ncccc1C(=O)Nc1ccnn1C1CCCCC1	-	-	-
Cn1c(=O)c2c(nc(CN3CCN(Cc4ccccc4)CC3)n2CCN2CCOCC2)n(C)c1=O	-	-	-
Cc1ccc(NC(=O)CN(C)C(=O)c2cn(-c3ccccc3)nc2-c2cccnc2)cc1	.	-	-
COc1ccc(Sc2nc3ccccc3n3cnnc23)cc1	-	-	79
O=C(OCC(=O)N1CCc2ccccc2C1)c1cc(S(=O)(=O)N2CCCCC2)ccc1Cl	-	-	-
Cc1ccc(CN2CCC(c3nc(-c4ccncc4)n[nH]3)CC2)o1	-	.	-
O=C(Nc1ccc(Cc2ccncc2)cc1)c1ccccc1Br	-	-	-
CCc1ccc(NC(=O)COc2cccc(-n3cnnn3)c2)cc1	-	63	-
Cc1ccnc(NC(=O)c2ccn(COc3ccccc3Cl)n2)c1	-	32	-
O=C(CSc1ncnc2c1oc1ccccc12)c1cc(Cl)sc1Cl	-	-	-
COC(=O)C(=O)c1c(-c2ccccc2)c(-c2ccc(OC)c(OC)c2)c2c3cc(OC)c(OC)cc3ccn12	-	-	-
O=C(CCCCn1c(=O)c2ccccc2n(CC(=O)NCCC2=CCCCC2)c1=O)NCc1ccco1	-	-	42
O=C(COC(=O)c1ccc2c(=O)n3c(nc2c1)CCCCC3)NC12CC3CC(CC(C3)C1)C2	-	-	-
CCN(c1ccccc1)S(=O)(=O)c1cc2[nH]c3c(c2cc1C)C(=O)CC(C)(C)C3	32.9	-	-
CN(Cc1ccccc1)S(=O)(=O)c1ccc(NC(=O)c2ccc(Cl)cc2)cc1	-	31.1	-
O=C(CC(c1cccc(F)c1)n1cccc1)Nc1ccc2c(c1)OCCO2 (configuration not stated)	-	-	-
Fc1cccc(Nc2nc(-c3ccccn3)nc3ccccc23)c1	43	-	-
Cc1ccc(NC(=O)CCc2nc(CSc3nnc(-c4ccccc4)o3)no2)cc1C	-	31	-
Cc1cccc(-c2noc(-c3nn(-c4cccc(C)c4)ccc3=O)n2)c1	-	-	-
O=C(NCc1ccccc1Cl)c1cccc(N2C(=O)CCS2(=O)=O)c1	-	-	-
COc1cccc(C2CC(=O)Nc3n[nH]c(C)c32)c1OCc1ccccc1C (configuration not stated)	-	34	-
COc1ccccc1CC(=O)N1CCN(c2cccc3[nH]ccc23)CC1	-	-	58
CC(=O)Nc1ccc(S(=O)(=O)N2CCCC(C(=O)NCCc3ccccc3)C2)cc1 (configuration not stated)	-	-	-
SMILES	USP17 inh	USP30 inh	USP8 block
Cc1c(Cl)cccc1-n1ncc(C(=O)N2CCN(Cc3ccccc3)CC2)c1C1CCNCC1	-	-	-
O=C1CCC(=O)NCCCCCN(O)C(=O)CCC(=O)NCCCCCN(O)C(=O)CCC(=O)NCCCCCN1	-	44	-
Cc1ccc(NC(=O)CSc2nc(C)nc3c2oc2ccccc23)c(C)c1	-	31.6	-
O=C1C(NS(=O)(=O)Cc2cccc(F)c2)CCN1c1ccccc1 (configuration not stated)	44	34	-
Cc1ccc(Nc2nc(Nc3ccc(C)cc3)nc(N3CCCCC3)n2)cc1	-	-	-
CCOC(=O)C1=C(CN(C)Cc2ccccc2)NC(=O)NC1c1ccc(F)cc1 (configuration not stated)	-	-	-
O=C1CCN(C(=O)COc2ccc(Cl)cc2)c2ccccc2N1	-	-	-
CCc1ccccc1NC(=O)CN1CC[C@@H]2[C@@H](c3ccccc3)N(C(C)=O)C[C@]2(NC(C)=O)C1	-	-	-
COc1ccc(N2CCN(c3nc4c(c(=O)[nH]c(=O)n4C)n3CCSc3ncccn3)CC2)cc1	-	-	-
c1cc(CN2CCC[C@H]2c2nc(-c3ccc(-c4cncnc4)nc3)no2)ccn1	-	-	-
O=C(NC1CCCCC1)c1c2c(nc3ccccc13)-c1ccccc1CC2	-	-	-
Nc1c(-c2nc(-c3ccc4c(c3)OCO4)cs2)nnn1-c1ccccc1	65	-	34
